Assay results from PubChem BioAssay AID2528 (National Center for Advancing Translational Sciences (NCATS), 2010).
Where “and” joins values, the source holds several entries; their conditions need not be identical. Equal values may be shown once. Out of some 350,000 compounds screened, about 700 (0.2%) were called active. Calls come from the whole dose curve; as a rule, active = well fitted inhibition curve with a large enough effect; inconclusive = small, poorly fitted or top-dose-only effect; inactive = flat fitted curve, though single readings scatter. The list comes from a sample in which actives are over-represented; it also holds similar structures and randomly drawn compounds.

molecular target: RecQ-like DNA helicase BLM (Homo sapiens) (UniProt P54132); test: qHTS Assay for Inhibitors of Bloom's syndrome helicase (BLM); details: recombinant BLM DNA unwinding, fluorescence dequenching; series mostly up to 56.1 µM; note: nearly all actives have a fitted effect of over 35% in size;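 for Activity change, negative = inhibition: plate controls were vehicle for no effect and no enzyme for full effect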
Sequence (P54132 whole entry, looked up): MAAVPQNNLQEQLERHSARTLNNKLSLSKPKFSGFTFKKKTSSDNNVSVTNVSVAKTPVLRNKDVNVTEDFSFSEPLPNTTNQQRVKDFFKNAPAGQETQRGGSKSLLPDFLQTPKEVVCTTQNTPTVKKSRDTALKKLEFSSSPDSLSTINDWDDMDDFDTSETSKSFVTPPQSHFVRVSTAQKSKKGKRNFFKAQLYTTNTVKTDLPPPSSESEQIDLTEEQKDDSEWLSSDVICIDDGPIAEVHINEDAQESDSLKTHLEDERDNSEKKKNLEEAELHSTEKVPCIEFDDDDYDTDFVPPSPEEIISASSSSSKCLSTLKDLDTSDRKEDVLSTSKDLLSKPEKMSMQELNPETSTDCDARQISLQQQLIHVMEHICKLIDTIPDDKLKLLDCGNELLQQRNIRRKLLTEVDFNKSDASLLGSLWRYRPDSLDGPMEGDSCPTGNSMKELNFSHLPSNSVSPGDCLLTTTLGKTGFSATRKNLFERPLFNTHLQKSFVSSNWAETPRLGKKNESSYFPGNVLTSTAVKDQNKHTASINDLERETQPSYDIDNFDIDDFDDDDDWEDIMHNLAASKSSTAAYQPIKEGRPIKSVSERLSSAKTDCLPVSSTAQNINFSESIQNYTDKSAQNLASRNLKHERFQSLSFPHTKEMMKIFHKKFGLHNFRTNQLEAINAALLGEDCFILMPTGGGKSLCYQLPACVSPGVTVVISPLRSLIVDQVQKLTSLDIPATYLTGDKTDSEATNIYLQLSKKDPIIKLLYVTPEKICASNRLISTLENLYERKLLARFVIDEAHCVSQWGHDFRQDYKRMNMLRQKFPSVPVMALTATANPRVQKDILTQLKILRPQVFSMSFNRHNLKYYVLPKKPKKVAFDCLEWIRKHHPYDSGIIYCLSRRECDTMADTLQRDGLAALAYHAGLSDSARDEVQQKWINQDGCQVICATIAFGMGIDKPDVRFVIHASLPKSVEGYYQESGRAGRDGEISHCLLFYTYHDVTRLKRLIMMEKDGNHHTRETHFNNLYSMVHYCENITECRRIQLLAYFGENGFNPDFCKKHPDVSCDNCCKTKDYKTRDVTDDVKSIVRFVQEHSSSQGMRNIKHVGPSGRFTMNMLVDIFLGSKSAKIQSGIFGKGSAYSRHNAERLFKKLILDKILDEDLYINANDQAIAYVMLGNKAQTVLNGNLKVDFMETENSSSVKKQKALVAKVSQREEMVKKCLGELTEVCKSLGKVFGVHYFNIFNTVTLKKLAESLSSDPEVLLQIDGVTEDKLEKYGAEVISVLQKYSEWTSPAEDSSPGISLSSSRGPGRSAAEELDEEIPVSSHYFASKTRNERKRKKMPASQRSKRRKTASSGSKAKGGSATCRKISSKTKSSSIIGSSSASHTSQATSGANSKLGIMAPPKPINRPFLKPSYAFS
Potency is the fitted concentration of half-maximal effect.

Potency, inactive:
COc1cc(OC)cc(-c2nnc(SCC(=O)Nc3ccc(C(=O)O)cc3)s2)c1, CCC[C@@H]1C[C@@]1(CCC)C(NS(=O)(=O)c1cccc2cccnc12)c1ccc(Cl)cc1 (stereo partly drawn), C=C1C([C@@]2(C)C(OC(C)=O)CC(=O)O[C@@](C)(COC(C)=O)C2CC(=O)OC)C(OC=O)C(OC(=O)C(O)C(C)CC)[C@]2(C)C(c3ccoc3)CC(=O)C12O (stereo partly drawn), COC(=O)[C@@]1(Cc2ccc(OC)cc2)[C@H]2c3cc(C(=O)N4CCCC4)n(Cc4ccc(C(F)(F)F)nc4)c3C[C@H]2CN1C(=O)c1ccccc1, CS(=O)(=O)N1CCC2(CC1)CN(Cc1ccccc1)C2, COc1ccc(-c2nc(-c3ccccc3)oc2Nc2ccc3ccccc3c2)cc1, CCOC(=O)Cn1c(=O)sc2cccc(Cl)c21, O=C1CN(Cc2ccccc2)S(=O)(=O)c2ccccc21, COc1ccc(S(=O)(=O)NCC(c2ccc(N(C)C)cc2)N2CCc3ccccc32)cc1OC (stereo not drawn), CCOC(=O)c1c(SCC(=O)Nc2cccc(C)c2C)nc(=O)[nH]c1C, CCOC(=O)C1CCCN(C(=O)c2ccc3c(c2)sc2nc(-c4ccc(CC)cc4)cn23)C1 (stereo not drawn), Cn1c(COc2ccc(Cl)cc2)nc2ccccc2c1=O, CCCS(=O)(=O)c1ncc(Cl)c(C(=O)Nc2scc(-c3ccccc3)c2C(=O)OCC)n1, COc1cccc(-c2cc(NCCc3c[nH]c4ccc(OC)cc34)ncn2)c1, Cc1cc(N(C)C)nc(Cl)n1, CC(C)(O)CCC(O)[C@@](C)(O)C1CC[C@]2(O)C3=CC(=O)C4CC(O)C(O)C[C@]4(C)C3CC[C@]12C (stereo partly drawn), COC(=O)[C@@H]1C[C@@]2(O)[C@H](O)[C@H](O)[C@H](O)C[C@H]2N1CC1CCCCC1, CCCC[C@@H]1C[C@H]1C(NC(=O)c1ccco1)c1ccc(C(=O)OC)cc1 (stereo partly drawn), COc1ccccc1CNC(=O)C(=O)NCC(c1cccs1)S(=O)(=O)c1cccs1 (stereo not drawn), CC1(C)C=CC(=O)[C@]2(C)C1CC(=O)[C@]1(C)C2CC[C@@]2(C)C(c3ccoc3)OC(=O)C3OC321 (stereo partly drawn), O=C(O)c1ccc(/C=C2/SC(=S)N(c3cccc(C(F)(F)F)c3)C2=O)cc1, O=C(Nc1cccc(F)c1)N1CCC2(CC1)CCN(S(=O)(=O)c1ccccc1)CC2, COc1ccc(S(=O)(=O)c2c(Nc3cccc(Cl)c3)sc(C(=O)c3ccccc3)c2N)cc1, Cc1ccc(-c2ncc(Cl)cc2-c2ccc(S(C)(=O)=O)cc2)cn1, COc1cccc(-c2cc(=O)c3cc(NC(=O)c4ccc(C)cc4)ccc3[nH]2)c1, CCc1nc(-c2cc(S(=O)(=O)N3CCN(c4ccc(OC)cc4)CC3)ccc2OC)no1, Cc1cc2nc(NC(=O)c3ccc(S(=O)(=O)N4CCOCC4)cc3)sc2cc1C, Cn1c(N)c(C(=O)COC(=O)c2cc(C(F)(F)F)nc3c(C(F)(F)F)cccc23)c(=O)n(C)c1=O, O=C(c1cnccn1)N1CCC[C@@]2(CCN(Cc3ccncc3)C2)C1, COCCn1c(=O)c(CCc2ccccc2)nc2cnc(N3CCNCC3)nc21, O=C(Nc1cc(C(=O)Nc2ccc(S(=O)(=O)O)cc2)cc(C(=O)Nc2ccc(S(=O)(=O)O)cc2)c1)Nc1cc(C(=O)Nc2ccc(S(=O)(=O)O)cc2)cc(C(=O)Nc2ccc(S(=O)(=O)O)cc2)c1, OCCC(O)CO (stereo not drawn), COc1cc(NS(=O)(=O)c2ccc3c(c2)OCC(C(=O)N2CCCC2)O3)cc(OC)c1 (stereo not drawn), C/C=C1\C2C=C(C)CC1(N)c1ccc(=O)[nH]c1C2 (stereo not drawn), O=C(N/N=C/c1ccco1)c1csc2c1CCCC2, COc1cc(OC)c(NC(=O)c2nc(-c3ccncc3)no2)cc1Cl, FC(F)(F)c1ccccc1-c1cc(NCc2ccccc2)ncn1, O=C(c1cc(-c2ccc(Cl)cc2)on1)N1CCN(c2ccccc2)CC1, Cc1c(CCNC(=O)c2ccc(C(F)(F)F)cc2)sc2nc(-c3ccc(F)cc3)nn12, CC(C)C[C@@H](CC(=O)N[C@@H](CCC(=O)O)CC(=O)O)NC(=O)[C@@H]1CCCC[C@H]1NC(=O)C[C@@H](NC(=O)C[C@H](Cc1c[nH]c2ccccc12)NC(=O)[C@@H]1CCCC[C@H]1N)C(C)C, COc1ccc2c(c1)O[C@@H](c1ccc3c(c1)OCO3)[C@H](OC(=O)NCc1ccco1)C2=O, Nc1nc2[nH]c(=O)c(=O)[nH]c2c(=O)[nH]1, C=C(C)CNC(=S)N/N=C/c1ccccc1OCC(=O)O, COc1ccc(OCCCn2c(C3CC(=O)N(c4ccc(F)cc4)C3)nc3ccccc32)cc1 (stereo not drawn), CCCC(=O)Nc1ccc(NC(=O)c2sc3ccccc3c2Cl)cc1, O=C(N/N=C/c1ccco1)c1ccc(NC(=O)C2CC2)cc1, Oc1ccc(Cl)c2c1CCC2, CN(c1ccccc1)c1nc(N)c([N+](=O)[O-])c(NCc2ccco2)n1, N[C@@H](C(=O)O)c1ccc(P(=O)(O)O)cc1, O=C(CSc1nccn1Cc1ccc(Cl)cc1)NCc1ccccc1, CCC(C)[C@@H](N)C(=O)O (stereo partly drawn), COc1ccc(NS(=O)(=O)c2cc3c4c(c2)CC(=O)N4CCC3)cc1Cl, CCc1c2c(nc3ccc(O)cc13)-c1cc3c(c(=O)n1C2)COC(=O)[C@]3(O)CC, CC1CN(C(=O)N2CCC(C(=O)NCc3ccco3)CC2)c2cc(Cl)ccc2O1 (stereo not drawn), COC(=O)C1(C)C=CC2(CCCCC2)N1C(C)=O (stereo not drawn), COC(=O)[C@@]1(Cc2ccc(F)cc2)[C@@H]2[C@@H](CC(=O)[C@H]2CC(=O)C(=O)N2CCCC2)CN1C(=O)c1ccccc1, CC[C@]1([C@H]2O[C@@H]([C@@H]3O[C@](O)(CO)[C@@H](C)C[C@H]3C)C[C@H]2C)CC[C@@H]([C@]2(C)CC[C@@]3(C[C@@H](O)[C@@H](C)[C@@H]([C@H](C)[C@H](OC)[C@H](C)C(=O)O)O3)O2)O1, Cc1cc(N=Nc2ccc3ccccc3c2)ccc1O, Cc1cccc(-c2nc(SCc3ccc(Br)cc3)n3[nH]c(=O)cc3n2)c1, CN1CCCC1CCO[C@@](C)(c1ccccc1)c1ccc(Cl)cc1 (stereo partly drawn), CC(=O)N1CCC2(CCCN(Cc3ccc(C#N)cc3)C2)CC1, N#Cc1c(C(F)(F)F)cc(-c2cccs2)nc1N1CCCCC1, COC1[C@H](OC(N)=O)C(O)[C@H](Oc2ccc3c(O)c(NC(=O)c4ccc(O)c(CC=C(C)C)c4)c(=O)oc3c2C)OC1(C)C (stereo partly drawn), O=C(Nc1cccc(C(F)(F)F)c1)c1cc(Br)cc(Br)c1O

Potency, active:
COc1ccc(NC(=O)CSc2nc(NS(=O)(=O)c3ccc(C)cc3)cc(=O)[nH]2)cc1 22.4 µM, COCCNC(=O)Nc1ccc2nc(-c3ccco3)c(-c3ccco3)nc2c1 12.6 µM, O=C(O)C(c1ccccc1)N1C(=O)/C(=C\c2ccc(-c3cccc(Cl)c3)o2)SC1=S (stereo not drawn) 22.4 µM, Cc1ccc(/C=C(\C#N)C(=O)Nc2cccc3ncccc23)o1 7.94 µM, O=C(c1cc2c(s1)CCC2)N1CCN(c2ccccc2)CC1 12.6 µM, COc1cccc(Nc2nc(N)c([N+](=O)[O-])c(NCc3ccco3)n2)c1 3.55 µM, N#Cc1c(N2CCCCC2)nc(N)c2c(N)nc(SCC(=O)O)cc12 28.2 µM, Cc1ccc(-c2nn(-c3ccccc3)cc2/C=C2\SC(=S)N(CCCCCC(=O)O)C2=O)o1 28.2 µM, Cc1ccc(NS(=O)(=O)c2ccc(N/N=C/c3ccccc3OCC(=O)O)c([N+](=O)[O-])c2)c(C)c1 7.08 µM, Cn1c2ccccc2c(=O)c2c(=O)n(Cc3ccco3)c(COc3ccccc3)nc21 8.91 µM, CCN1CC=C2C(C#N)=C(N)C(C#N)(C#N)[C@H](c3ccoc3)[C@H]2C1 28.2 µM, CS(=O)(=O)c1ccc2nc(NC(=O)c3ccc(Cl)nc3)sc2c1 17.8 µM, CC(C)Cn1c(N)c(C(=O)NCc2cccs2)c2nc3ccccc3nc21 31.6 µM, Clc1ccccc1CSc1nnc(-c2ccco2)c(-c2ccco2)n1 14.1 µM

Activity change, negative = inhibition, inactive:
COc1ccc(-c2nc3c(c4c2C[C@H](c2ccccc2)OC4)CN(C(=O)C2CC2)CC3)c(C)c1 -3.76% [at 12.4 µM], CC(C)CN1CCc2nc(-c3ccccc3)c3c(c2C1)COC(C)C3 (stereo not drawn) -4.43% [at 12.4 µM], CO[C@H]1COC(=O)[C@@H](OCc2ccccc2)/C=C\[C@H](C)[C@@H](OC)COC(=O)[C@H](OCc2ccccc2)/C=C\[C@@H]1C 6.6% [at 12.4 µM], C=CCOC(=O)C(C(C)=O)C(NC(=O)OC)c1ccccc1 (stereo not drawn) -4.39% [at 12.4 µM], CC(=O)OCC1OC(C#CCCCc2ccccc2)C=CC1OC(C)=O (stereo not drawn) -2.87% [at 12.4 µM] and 2.33% [at 12.4 µM], C=CCN1c2ccccc2[C@]23C[C@@H](C(=O)OC)N(S(=O)(=O)c4ccc([N+](=O)[O-])cc4)C2=NC(C(=O)OC)=C(C(=O)OC)[C@H]13 -4.61% [at 12.4 µM], C=CC1=C2C=C(C3CC3)N(C(CO)CO)C=C2C(=O)C(C)(OC(=O)c2ccco2)C1=O (stereo not drawn) -12.4% [at 12.4 µM], CC(=O)OCC1OC(C#Cc2ccccc2Cl)C=CC1OC(C)=O (stereo not drawn) 2.5% [at 12.4 µM], COc1ccc(-c2nc3c(c4c2C[C@H](c2ccccc2)OC4)CN(C(=O)c2cccnc2)CC3)c(C)c1 0.694% [at 12.4 µM], CO[C@H]1COC(=O)[C@@H](C)NC(=O)C/C=C\[C@@H](C)[C@H](OC)COC(=O)C/C=C\[C@@H]1C 0.711% [at 12.4 µM]
